Test [1] relates to Zika virus NS2B-NS3 protease (unlinked complex). The experiment in a line: Primary screen GU Rhodamine qHTS for Zika virus inhibitors: Unlinked NS2B-NS3 protease assay (AID 1347159). Further: nearly all actives have a fitted effect of over 60% in size. Further: potency means the concentration at half of the fitted maximal effect. On activity change, negative = inhibition: on the % scale 0 is the no-effect control and ±100 the full control effect. The method in brief:
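Noncovalent NS2B hydrophilic domain/NS3 protease complex (25 nM final) in 10 mM Tris-HCl pH 8.0, 0.01% Tween 20, preincubated 15 min with compounds (up to 114 microM), then 1.5 microM Rhodamine110 substrate. Fluorescence change over 15 min fitted to 4-parameter Hill.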
Background: qHTS replaces the single test concentration by a dilution series.

The nature of test [2]: ZIKV-mCherry secondary qHTS for Zika virus inhibitors (AID 1347158). Further: potency means the concentration at half of the fitted maximal effect. On activity change, negative = inhibition: top concentration of the series differs between compounds. The procedure, abridged: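 Vero cells, 5,000/well, plated overnight at 37 °C, then compound added and infected with recombinant ZIKV-mCherry at MOI 1 for 48-72 h. PFA-fixed, Hoechst nuclear stain, high-content imaging; cells with mCherry intensity above 450 RFU scored infected, reported as percent infection.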

The nature of test [3]: Confirmatory screen NINDS Rhodamine qHTS for Zika virus inhibitors (AID 1347161). Further: potency means the concentration at half of the fitted maximal effect; nearly all actives have a fitted effect of over 60% in size. The method in brief: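 Aprotinin served as in-plate control. Conditions: 25 nM linked NS2B-NS3, pH 8.0 Tris buffer, titrated compounds, 15 min preincubation and 15 min reaction with 1.5 microM Rhod110 substrate at room temperature.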
In test [4] the test system is Zika virus NS2B-NS3 protease (linked). The experiment in a line: 384 well plate NINDS AMC confirmatory qHTS for Zika virus inhibitors (AID 1347163). Further: nearly all actives have a fitted effect of over 50% in size. Further: potency means the concentration at half of the fitted maximal effect.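 On activity change, negative = inhibition: linked protease at 5 30 or 60 nM final depending on run; fluorescence of AMC released from Ac-VKTGKR-AMC peptide cleaved by the protease; top concentration of the series differs between compounds; 0% = no-inhibitor control and -100% = no-enzyme control.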 The method in brief:
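Linked protease 5/30/60 nM final; cpds up to 1 mM final, ~15 min preinc. Substrate Ac-VKTGKR-AMC 30 microM final. RT, dark, 25 min; FI ex 355/em 460; normalized to no-enzyme/no-inhibitor ctrls.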

Test [5] relates to Zika virus NS2B-NS3 protease (linked construct). The experiment in a line: 384 well plate NINDS Rhodamine confirmatory qHTS for Zika virus inhibitors (AID 1347164). Further: nearly all actives have a fitted effect of over 65% in size. Further: potency means the concentration at half of the fitted maximal effect.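 On activity change, negative = inhibition: top concentration of the series differs between compounds; plate controls were no-inhibitor control for no effect and no-enzyme control for full effect.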 The method in brief:
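Cleavage of Ac-LKRR-Rhodamine 110 (10 microM final) by linked protease (final 5, 30 or 60 nM) was followed as fluorescence at 485/538 nm after 25 min, room temperature, dark. Compounds preincubated ~15 min.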

Test [6] in a line: Tertiary RLuc qRT-PCR qHTS assay for Zika virus inhibitors (AID 1347169). Further: nearly all actives have a fitted effect of over 55% in size. Further: potency means the concentration at half of the fitted maximal effect. On activity change, negative = inhibition: top concentration of the series differs between compounds; on the % scale 0 is the no-effect control and ±100 the full control effect. The method in brief:
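Inhibition of ZIKV-RLuc replication in Vero cells, read as Renilla luminescence 1-1.5 hrs after live-cell substrate addition, following 48-72 hrs infection at MOI 1-2 in presence of compound.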
In general terms: Real-time PCR tracks product formation cycle by cycle.

The subject of test [7] is Zika virus NS2B-NS3 protease (linked construct). The experiment in a line: Primary screen NINDS Rhodamine qHTS for Zika virus inhibitors (AID 1347160). Further: potency means the concentration at half of the fitted maximal effect; nearly all actives have a fitted effect of over 55% in size. The method in brief: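 Purified NS2B-NS3 protease with the NS2B hydrophilic domain joined by a flexible linker (25 nM) in 10 mM Tris-HCl pH 8.0, 0.01% Tween 20, preincubated 15 min at RT with compound; Rhodamine110 peptide substrate 1.5 µM; fluorescence change over 15 min; 4-parameter Hill fit.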

A short description of test [8]: Vero cells viability qHTS for Zika virus inhibitors (AID 1347167). Further: on the % scale 0 is the no-effect control and ±100 the full control effect. The method in brief:
(§1)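 Compounds were tested in concentration series on cells grown in DMEM containing 4% FBS. After 24 to 48 hours, cellular ATP was measured by luminescence with CellTiter Glo.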

Test [9] in a line: HepG2 cells viability qHTS for Zika virus inhibitors (AID 1347168). Further: on the % scale 0 is the no-effect control and ±100 the full control effect. The procedure, abridged:
as §1

Results filed as inconclusive are left out. A number with no mark means an inactive call. Activity calls are given as the source filed them. The call rests on the fitted dose curve; in most records, active means well fitted curve in the direction sought with a large enough effect; inconclusive means small, poorly fitted or top-dose-only effect, or another doubt; inactive means no such curve, though single readings can be large; an effect the other way counts as inactive or inconclusive.

Potency, activity change, negative = inhibition and outcome data for 33 compounds are collected here from PubChem BioAssay (NCATS).

Consider `COc1cc(CN(CCN)C(=O)c2cccs2)ccc1OCc1ccccc1`, for which the Potency entry in test [1] is “inactive”.

As for `CCNC1(C(N)=O)CN(c2nc(C)nc3c(-c4ccc(Cl)cc4)c(-c4ccccc4Cl)nn23)C1`, the Potency entry in [1] was “inactive”.

Take `C=C(C(=O)O)[C@@H]1CC=C(CCC(C)=O)[C@@H](C)CC1`: the Potency in test [1] is 56.2 µM (active).

For `Cc1cc(CS(=O)(=O)c2ccccc2)cc(OCc2ccc(CN3CCCC3CO)cc2)c1` (configuration not stated), in test [1], the Potency result is “inactive”.

Turning to `O=C(Nc1ccnc(NC(=O)C2CC2)c1)c1c(Cl)cccc1Cl`, the Potency result in test [1] was “inactive”.

`CC(=O)C1=C(O)C=C2Oc3c(C(C)=O)c(O)c(C)c(O)c3[C@]2(C)C1=O`: the Potency in test [1] was 31.6 µM (active).

As for `Cc1c(OCc2cccc(-c3ccc(C(=O)O)cc3)c2)cc2c(c1C)C(=O)C(C1CCCC1)C2` (configuration not stated), the Potency in test [1] is 1.78 µM (active).

Regarding `CCn1c(=O)c(-c2ccc(-c3cncs3)cc2Cl)cc2cnc(Nc3ccc(N4CCN(C)CC4)cc3)nc21`, the Potency entry in [1] was “inactive”.

For `O=C(Nc1ccccc1)c1ccc(Nc2nnc(-c3ccc(O)cc3)c3ccccc23)cc1`, the Potency in test [1] was 14.1 µM (active).

For `CC(C)[C@@H](c1ccc(C(F)(F)F)cc1CN(Cc1cc(C(F)(F)F)cc(C(F)(F)F)c1)c1nnn(C)n1)N1CCC(C(=O)O)CC1`, the Potency in [1] was 3.16 µM (active).

`O=C(OC1CN2CCC1CC2)N1CCc2ccccc2C1c1ccccc1` (configuration not stated): in [1], the Potency entry is “inactive”.

Regarding `Cc1sc2c(c1C)C(c1ccc(Cl)cc1)=N[C@@H](CC(=O)Nc1ccc(OCCOCCOCCOCCNc3cccc4c3C(=O)N(C3CCC(=O)NC3=O)C4=O)cc1)c1nnc(C)n1-2` (some centres not stated), the Potency entry in test [1] was “inactive”.

`O=C(Nc1ccc(/C=C/c2ccc(NC(=O)c3cc(S(=O)(=O)O)c4cccnc4c3O)cc2S(=O)(=O)O)c(S(=O)(=O)O)c1)c1cc(S(=O)(=O)O)c2cccnc2c1O`: the Potency result in [2] is “inactive”. Further, the Potency in test [3] was 2.51 µM (active); in test [4] it was 44.7 µM (active); in test [5], 15.8 µM (active). Moreover, in [6], the activity change, negative = inhibition is 59.5% [at 5.25 µM].

As to `COC1C(OC(=O)/C=C/C=C/C=C/C=C/C(=O)O)CCC2(CO2)C1C1(C)OC1CC=C(C)C` (configuration not stated), the Potency in [1] was 8.91 µM (active).

In the case of `CN[C@@H]1[C@H](O[C@H]2[C@H](O[C@@H]3[C@@H](O)[C@H](O)[C@@H](N=C(N)N)[C@H](O)[C@H]3N=C(N)N)O[C@@H](C)[C@]2(O)CO)O[C@@H](CO)[C@H](O)[C@H]1O`, the Potency entry in test [1] is “inactive”.

For `Cc1c(Cl)cccc1S(=O)(=O)Nc1nc(NCCc2ccccc2)nc2c1CN(Cc1ccccc1)CC2`, the Potency in test [1] was 7.94 µM (active).

On to `CC/C(C)=C/C(=O)OC1C(OC2(C)CCC3C(C4C(C)CCC42)C3(C)C)OC(C)C(O)C1O` (configuration not stated), for which, in test [1], the Potency was 14.1 µM (active).

`Cc1ccc(C)c(-c2cc(C(F)(F)F)nn2-c2ccc(S(N)(=O)=O)cc2)c1`: the Potency entry in [1] was “inactive”.

Consider `N#Cc1ccc(N2N=C3c4ccc(C(=O)O)cc4CC[C@@H]3[C@@H]2C2CCCC2)cc1Cl`, for which the Potency in [2] is 2.51 µM (active); in test [1], 1.41 µM (active); in test [7], 2 µM (active); in [3] it was 1.75 µM (active); in [5], 4.47 µM (active); in test [6], 14.7 µM (active). For the same compound, the Potency result in [4] was “inactive”. Also, the call in [8] and in test [9] was inactive.

`COc1cc(CCc2ccc(OCC=C(C)C)cc2)cc(OC)c1OC`: the Potency result in test [1] was “inactive”.

For the compound `Cc1cc(OCCCS(C)(=O)=O)cc(C)c1-c1cccc(COc2ccc(C3=CC(=O)NS3=O)cc2)c1` (configuration not stated), in test [1], the Potency is 3.55 µM (active).

For the compound `CC(=O)OC(C)(C)/C=C/C(=O)C(C)(O)C1C(O)CC2(C)C3CC=C(C(C)(C)C(=O)O)C(CC(=O)O)C3(C)C(=O)CC12C` (configuration not stated), the Potency result in test [1] is “inactive”.

For `O=C1C[C@]23C=CCN4CCC5c6cc7c(cc6N1[C@@]5(CC2)C43)OCO7` (some centres not stated), the Potency entry in [1] is “inactive”.

Take `CC(C)C[C@H](CO)Nc1nc(S[C@@H](C)c2ccccc2)nc2nc(N)sc12`: the Potency entry in test [1] was “inactive”.

Consider `COc1ccc(C[C@H]2COC(=O)[C@@H]2Cc2ccc(O[C@@H]3O[C@H](CO)[C@@H](O)[C@H](O)[C@H]3O)c(OC)c2)cc1OC`, for which the Potency result in [1] is “inactive”.

Consider `CN(C)CCC(CSc1ccccc1)Nc1ccc(S(=O)(=O)NC(=O)c2ccc(N3CCN(Cc4ccccc4-c4ccc(Cl)cc4)CC3)cc2)cc1[N+](=O)[O-]` (configuration not stated), for which the Potency in test [1] is 7.94 µM (active).

On to `CC#C[C@@H](CC(=O)O)c1ccc(OCc2ccc(CN3CCC4(C=Cc5ccccc54)CC3)s2)cc1`, for which the Potency entry in test [2] was “inactive”. Besides, the Potency is 3.16 µM (active) in [1], 5.62 µM (active) in [7], 3.5 µM (active) in test [3] and 5.01 µM (active) in test [4]. The outcome in [8] and in test [9] was inactive.

Regarding `COC(=O)C[C@H]1[C@]2(C)C3=C(C)[C@H](c4ccoc4)C[C@H]3O[C@@H]2[C@H](O)C2[C@](C)(C(=O)OC)C=CC(=O)[C@@]21C` (some centres not stated), the Potency entry in test [1] was “inactive”.

For `CN(C)CCn1cc(-c2ccc(F)cc2)c(-n2cccc2)n1`, the Potency entry in [1] is “inactive”.

As for `CC[C@H](C)/C=C(C)/C=C/C1=CC2=CC(=O)[C@]3(C)OC(=O)[C@@H](C(C)=O)[C@@H]3C2=CO1`, the Potency in test [1] was 10 µM (active).

As for `O=C(O)c1ccc(N2C(=O)/C(=C/c3ccc(-c4ccc([N+](=O)[O-])cc4)o3)C=C2c2ccccc2)cc1`, the Potency entry in [2] and in [5] was “inactive” in each case. Besides, the Potency is 1.78 µM (active) in [7], 1.75 µM (active) in test [3] and 22.4 µM (active) in [4]. Besides, the outcome in [8] and in test [9] was inactive.

On to `CCC/C=C/c1cc2c(C=O)c(O)c(CC=C(C)C)cc2o1`, for which the Potency in test [1] was 7.94 µM (active).

`C/C=C(/C)C(=O)O[C@H]1[C@H](OC(=O)/C(C)=C\C)[C@@]23C(CC1(C)C)[C@]1(CCC4[C@@]5(C)CC[C@H](O[C@@H]6O[C@H](C(=O)O)[C@@H](O)[C@H](O[C@@H]7O[C@H](CO)[C@H](O)[C@H](O)[C@H]7O[C@@H]7O[C@@H](C)[C@H](O)[C@@H](O)[C@H]7O[C@@H]7OC[C@@H](O)[C@H](O)[C@H]7O)[C@H]6O[C@@H]6O[C@H](CO)[C@H](O)[C@H](O)[C@H]6O)C(C)(C)C5CC[C@@]4(C)[C@]1(C)C[C@H]2O)O[C@H]3O` (some centres not stated): the Potency in test [1] was 3.98 µM (active).
